High-throughput results: PubChem BioAssay, National Center for Advancing Translational Sciences (NCATS)
Sampled rows, rich in hits. Any-hit rate of the full collection: about 20%.
HCMV antiviral: human cytomegalovirus inhibition. hit rate 4.5% among 410,000. HFF cells, HCMV-luciferase reporter, 72 h; active compounds read low. activity change, negative = inhibition, % at 57.5 µM. AID 1259415; in the data active = activity change below about -60%; inconclusive = no clear call, values can overlap the other calls; inactive = above about -39%; note: % is set by controls: 0 for no effect and ±100 for the full control effect
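Two-dose cell screen: HFF monolayers treated with compounds and infected with luciferase-expressing HCMV at 1 PFU/cell, 72 h at 37C, then lysed for luciferase measurement.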
Shiga inhibitor: inhibitors of Shiga toxin in Vero cells; Vero cells, Shiga toxin protein synthesis inhibition reporter; hit rate 9.2% among 290,000; AID 2315; inhibition, % at 38.7 µM; in the data active = inhibition mostly above about 28%, no sharp cut-off; inactive = mostly below about 43%; note: 0% is about no effect
CHX counter: counter-screen hit for Shiga toxin inhibitors, cycloheximide; AID 2314; cell reporter, cycloheximide protein synthesis inhibition counterscreen; max response, %; hit rate 12% among 300,000; in the data active = max response mostly above about 13%, no sharp cut-off; inactive = mostly below about 14%; note: read at 38.3 µM for the half of the compounds with a filed dose; 0% is about no effect
Pf growth 48h: P. falciparum growth inhibition at 48 hours (one generation). P. falciparum luciferase growth in erythrocytes, 48 h. Potency, µM (series often up to 28.7 µM), for inactives: top-dose activity change, negative = inhibition, actives largely listed as inhibitors. hit rate 5.9% among 310,000; note: potency is the fitted concentration of half-maximal effect; % is set by controls: 0 for no effect and ±100 for the full control effect
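Luciferase-expressing P. falciparum in infected erythrocytes (2% hematocrit, 0.1% parasitemia final) in RPMI 1640/0.5% Albumax were exposed to compound for 48 hours at 37 C, 5% CO2; growth read as luminescence.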
Pf growth 96h: P. falciparum growth inhibition at 96 hour, primary screen for plastid delayed-death inhibitors | P. falciparum luciferase reporter growth, 96 h | hit rate 6.9% among 320,000 | Potency, µM (titrated, usually from 28.7 µM), for the others: top-dose activity change, negative = inhibition, most hits filed as inhibitors | AID 504834; note: potency is the fitted concentration of half-maximal effect; % is set by controls: 0 for no effect and ±100 for the full control effect
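Infected RBCs, 2% Hct / 0.05% parasitemia final; luciferase-reporter P. falciparum; cpd 96 h, 37 C, 5% CO2; luciferase detection reagent; luminescence.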
An asterisk follows results filed as active; i = inactive; ? = inconclusive; / = no result given. Unless noted, calls come from the whole dose curve; as a rule, active = well fitted inhibition curve with a large enough effect; inconclusive = small, poorly fitted or top-dose-only effect, or another doubt; inactive = no such curve, though single readings can be large or run the other way.

SMILES	HCMV antiviral	Shiga inhibitor	CHX counter	Pf growth 48h	Pf growth 96h
O=C(CC1SCCNC1=O)NCc1ccccc1 (centres undefined)	-8.7	/	/	/	/
CC(=O)NS(=O)(=O)c1ccc(NC(=O)NC2CCCCC2)cc1	11.7	-5.2	-1.8	30.6%	19.7%
COC(=O)c1ccccc1NC(=O)c1cc2c(-c3ccc(OC)c(OC)c3)nn(C)c2s1	8.9	/	/	/	/
COc1cnc(-c2ccccn2)nc1Sc1cccc(Cl)c1	-64.4*	-3.5	1.3	?	1.47µM*
O=C(O)c1ccc(NC(=S)NC(=O)c2ccc(-c3ccccc3)cc2)cc1	69.7	47.6	44.9*	106.9%	14.1%
O=C(CN1CCC(n2nnc3cc(F)ccc32)CC1)Nc1ccccc1N1CCOCC1	?	-26.8	-2.1	1.65µM*	-17.0%
Oc1[nH]c2ccccc2c1N=NC(=S)NCCc1ccccc1	69.2	1.8	12.3	-12.6%	0.0%
CCCCCCOc1ccc(/C(N)=N/O)cc1	59.6	61.4*	44.1*	154.3%	173.2%
COCCOC(=O)c1c(C)n(C)c2ccc(OC(=O)C3CC3)cc12	-10.9	35.2	25.9	13.4%	14.3%
S=C(NCCc1ccccc1)Nc1ncccn1	31.9	/	/	/	/
CCOC(=O)CSc1nc(N)c(C#N)c(-c2cccs2)c1C#N	-5.4	-23.7	10.0	33.2%	110.7%
COc1ccc(-c2noc(CSc3nnc(C)n3-c3ccc(F)cc3)n2)cc1	-23.3	/	/	/	/
O=C(CC[C@H]1O[C@@H](n2cnc3c(NC(=O)c4ccccc4)ncnc32)[C@H](O)[C@@H]1O)NCc1ccc(OC(F)(F)F)cc1	-1.4	/	/	/	/
COc1ccc(OC)c(S(=O)(=O)Nc2ccccc2C(=O)N2CCCCC2)c1	-5.8	/	/	-1.7%	2.7%
CSc1cccc(Nc2cc(C(=O)NCCCN(C)c3ccccc3)c3ccccc3n2)c1	11.6	/	/	/	/
CCOc1ccccc1NC(=O)C(Cc1ccccc1)NS(=O)(=O)c1ccc(Br)s1 (centres undefined)	-30.9	/	/	/	/
Cc1ccc(CSCCNC(=O)C2CCN(S(=O)(=O)Cc3ccccc3)CC2)cc1	2.8	/	/	/	/
CSc1nc(-c2ccccc2)nc(NC(C)=O)c1C(C)=O	0.2	24.5	-1.7	5.5%	?
O=C(CCc1nnc(-c2ccc3c(c2)OCO3)o1)NC(c1ccccn1)C(F)(F)F (centres undefined)	-7.8	63.9*	37.9*	60.0%	3.1%
CCOC(=O)/C=C1/SCC(=O)N1CC(=O)Nc1ccccc1OC(F)F	-11.3	/	/	/	/
COC(=O)c1sc(N2C(=O)c3oc4cc(C)c(C)cc4c(=O)c3C2c2ccccc2F)nc1C (centres undefined)	-1.1	/	/	/	/
O=C1C2C3C=CC(C3)C2C(=O)N1c1cccnc1 (centres undefined)	3.0	32.0	1.9	-17.0%	3.2%
CCc1ccc(CN(C)C(=O)c2cc(COc3cncc(Cl)c3)on2)cc1	3.5	/	/	/	/
O=C(N=NC(=O)c1ccco1)c1ccc2c(O)n(N3C(=O)c4ccccc4C3=O)c(O)c2c1	13.1	-3.9	-4.0	4.9%	9.1%
COc1ccc(CN2CCN(C(=O)C3CCC(CNS(=O)(=O)c4ccccc4)CC3)CC2)c(OC)c1OC (centres undefined)	-101.6*	14.3	-2.2	?	?
SMILES	HCMV antiviral	Shiga inhibitor	CHX counter	Pf growth 48h	Pf growth 96h
CCCN1C(=O)c2cccc3c(N4CCCCC4)ccc(c23)C1=O	22.8	-6.8	-1.7	-0.6%	13.1µM*
CCOC(=O)C1CCCN(C2CCN(Cc3nc(-c4ccccc4)no3)CC2)C1 (centres undefined)	-7.1	-6.4	-1.4	-13.4%	33.8%
CN(CC(=O)N1CCCCCC1)S(=O)(=O)c1ccc(F)cc1	15.3	104.7*	39.0*	60.0%	12.0%
COc1ccc(C(=O)NCCn2ccc3ccccc32)c(OC)c1	-4.6	42.4	37.5*	13.5%	78.0%
COc1ccc(/C=C/c2nc3ccccc3n2Cc2ccc(OC)c(OC)c2)cc1	89.0	57.1*	70.4*	-0.3%	-84.7%
CN(C(=O)Cn1cnc2sccc2c1=O)C1CCCCC1	-10.9	/	/	52.2%	26.1%
CCc1cc2cc(C(=O)Nc3ccc(F)cc3)sc2s1	-14.0	76.3*	30.2*	-2.3%	0.415µM*
COc1ccc(C2C(C#N)=C(N)N3C(=C2C#N)Sc2ccccc23)cc1 (centres undefined)	/	42.6	20.2*	9.9%	-3.9%
Cc1c(Cl)cccc1NC(=O)CSc1nc(=O)n(Cc2ccccn2)c2c1CCC2	-11.1	/	/	/	/
Cc1cc(C)c2cc(CN(CCO)C(c3nnnn3Cc3ccc(F)cc3)C(C)C)c(=O)[nH]c2c1 (centres undefined)	-27.4	-17.4	-1.4	?	11.7µM*
COc1ccc(OC)c(NC(=O)c2ccc(NC(C)=O)cc2)c1	-13.7	-9.5	8.7	0.0%	9.0%
Cc1cccc(C)c1NC(=O)CCCSc1nnc(-c2ccc(F)cc2)n1-c1ccccc1	-68.7*	-22.1	1.5	-14.4%	11.7µM*
COc1ccc2c(c1)CC/C(=C\C=C\c1ccccc1OC)C2=O	12.7	89.5*	37.7*	-11.3%	?
CC(C)NCC(O)c1ccc2ccccc2c1 (centres undefined)	31.8	/	/	1.47µM*	4.65µM*
Cc1nc2ccccc2n1CC(O)COc1ccc(Br)cc1 (centres undefined)	-80.3*	-7.6	1.3	?	23.2%
Cc1cccc(OCCC(=O)NNC(=O)c2ccoc2C)c1	-1.4	/	/	-28.6%	-25.1%
COC(=O)c1ccc(OC(=O)c2ccc(OC)c(OC)c2)c(OC)c1	-5.3	-23.1	-7.8	-5.7%	15.3%
CCCOc1ccc(C(=O)c2nc3c(n2O)CCCC3)cc1	-1.7	49.9*	27.3	?	?
COc1ccc(C(=O)NCCN2CCOCC2)c(OC)c1	-8.7	25.2	4.3	29.6%	?
CC(C)=C1C2CCC1C1C(=O)N(c3ccc4c(c3)OCO4)C(=O)C21 (centres undefined)	-16.8	-3.7	-4.7	-4.1%	149.5%
Cc1c(Cl)cccc1NC(=O)c1cc(-c2cccc(Cl)c2)on1	-19.4	/	/	/	/
Cc1ccc(S(=O)(=O)N(C)c2ccc(OCC(=O)Nc3nc4ccccc4s3)cc2)cc1	-80.5*	0.7	12.8	4.65µM*	3.29µM*
COc1ccc(C(=O)NCCn2cc(SCC(=O)Nc3ccc4c(c3)OCCO4)c3ccccc32)cc1OC	-10.6	/	/	/	/
CCOc1ncccc1C(=O)OCC(=O)c1ccc(C)c(C)c1	25.1	69.8*	43.5*	5.1%	40.5%
O=C(Oc1cccc(NC(=O)c2cccs2)c1)c1cccc(S(=O)(=O)N2CCCC2)c1	50.7	38.2	13.6*	62.4%	?
